Bioassay records as filed in PubChem.
DAGLB inhibitor: blocks human DAGLB lipase activity. HEK293T DAGLB membrane lysate, EnzChek fluorogenic substrate. inhibition, % at 5.17 µM. Q8NCG7. hit rate 0.059% among 340,000; in the data active = inhibition above about 34%
hiPSC survival: increases survival of single human iPS cells | AID 602274 | hit rate 0.044% among 360,000 | hiPSC single-cell survival, ATPlite luminescence; 100% = ROCK inhibitor wells, 0% = DMSO | survival enhancement, % at 20 µM; in the data active = survival enhancement above about 18%;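 note: cells exposed to compounds for 16 hours before the ATP read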
ANO1 block: inhibitors of mouse TMEM16A calcium-activated chloride channel | hit rate 1.2% among 310,000 | AID 588511 | normalized B-score (activity score, 25-100; higher = stronger inhibition) at 10 µM | HEK293 TMEM16A/YFP iodide influx fluorescence, ionomycin | Q8BHY3;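 active = ratio plate-corrected score three or more library SD toward inhibition, starting fluorescence score within five deviations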;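 note: score derived from kinetic fluorescence span divided by baseline fluorescence per well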
ANO1 activ: mouse TMEM16A channel activation, primary screen; Q8BHY3; HEK293 TMEM16A/YFP-H148Q/I152L, iodide quench fluorescence; active compounds read low; B-score at 10 µM; hit rate 0.3% among 340,000; AID 623877;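 active = fluorescence-ratio B-score plate-corrected deviation score at least 3 library SD below zero, with starting fluorescence score within 5 deviations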;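 note: channel opened by trigger with iodide after compound preincubation; score built on the fluorescence ratio of max minus min over baseline; more negative score means more quench and so TMEM16A activation or potentiation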
ABCB6 inh 2: inhibitors of human ABC transporter ABCB6 | Q9NP58 | K562-ABCB6 porphyrin accumulation, flow cytometry, 1 h; active compounds read low | fluorescence ratio to DMSO, % at 10 µM | hit rate 0.19% among 360,000 | AID 602162;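 active = fluorescence ratio to DMSO below 75%, the collection mean minus 3 SD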;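 note: signal is porphyrin accumulated inside mitochondria; lower ratio means ABCB6 inhibition with less porphyrin fluorescence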
TMEM16A reconf: TMEM16A (mouse) chloride channel inhibition, re-confirmation; shares compounds with ANO1 block; HEK293 TMEM16A/YFP-H148Q, iodide quench fluorescence; ionomycin added to raise cell calcium; inhibition, % at 10 µM; hit rate 39% among 2,300; AID 652189;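 active = mean duplicate percent inhibition, scaled so buffer wells are 0 and the reference blocker 100, over three buffer SD above buffer mean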
TMEM16A Ca cntr: alters calcium mobilization in TMEM16A HEK293 cells, counter-screen; AID 652231; shares compounds with ANO1 block; hit rate 2% among 2,300; calcium response (% of ionomycin), % at 10 µM; TMEM16A/YFP HEK293, Fluo4 calcium mobilization;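 active = duplicate-averaged calcium signal over 20% of the ionomycin maximum, relative to buffer baseline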;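 note: each well's signal is peak minus trough fluorescence divided by its pre-addition baseline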
Parental YFP cnt: counter-screen for TMEM16A inhibitors: effect in parental YFP-HEK293 cells; AID 652233; iodide YFP quench, ionomycin; 2,300 tested, under 10 active; shares compounds with ANO1 block; YFP ratio F(max-min)/F0 at 10 µM;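 active = yellow fluorescent protein signal ratio exceeding the buffer control mean by over 5 SD of those controls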;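 note: ratio is mean of duplicate wells from kinetic YFP trace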
ClC-1 rat inh: blocks the rat ClC-1 voltage-dependent chloride channel; 2,300 tested, under 10 active; shares compounds with ANO1 block; CHO ClC-1-YFP, iodide influx fluorescence quench; iodide control reads 0, buffer control 100; ratio percent, % at 10 µM;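 active = duplicate-mean ratio percent above the mean of iodide-only control wells, which defines zero, plus 5 of their SD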;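 note: higher percent means stronger block of ClC-1 iodide influx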
Target sequence (P35524 whole entry, looked up): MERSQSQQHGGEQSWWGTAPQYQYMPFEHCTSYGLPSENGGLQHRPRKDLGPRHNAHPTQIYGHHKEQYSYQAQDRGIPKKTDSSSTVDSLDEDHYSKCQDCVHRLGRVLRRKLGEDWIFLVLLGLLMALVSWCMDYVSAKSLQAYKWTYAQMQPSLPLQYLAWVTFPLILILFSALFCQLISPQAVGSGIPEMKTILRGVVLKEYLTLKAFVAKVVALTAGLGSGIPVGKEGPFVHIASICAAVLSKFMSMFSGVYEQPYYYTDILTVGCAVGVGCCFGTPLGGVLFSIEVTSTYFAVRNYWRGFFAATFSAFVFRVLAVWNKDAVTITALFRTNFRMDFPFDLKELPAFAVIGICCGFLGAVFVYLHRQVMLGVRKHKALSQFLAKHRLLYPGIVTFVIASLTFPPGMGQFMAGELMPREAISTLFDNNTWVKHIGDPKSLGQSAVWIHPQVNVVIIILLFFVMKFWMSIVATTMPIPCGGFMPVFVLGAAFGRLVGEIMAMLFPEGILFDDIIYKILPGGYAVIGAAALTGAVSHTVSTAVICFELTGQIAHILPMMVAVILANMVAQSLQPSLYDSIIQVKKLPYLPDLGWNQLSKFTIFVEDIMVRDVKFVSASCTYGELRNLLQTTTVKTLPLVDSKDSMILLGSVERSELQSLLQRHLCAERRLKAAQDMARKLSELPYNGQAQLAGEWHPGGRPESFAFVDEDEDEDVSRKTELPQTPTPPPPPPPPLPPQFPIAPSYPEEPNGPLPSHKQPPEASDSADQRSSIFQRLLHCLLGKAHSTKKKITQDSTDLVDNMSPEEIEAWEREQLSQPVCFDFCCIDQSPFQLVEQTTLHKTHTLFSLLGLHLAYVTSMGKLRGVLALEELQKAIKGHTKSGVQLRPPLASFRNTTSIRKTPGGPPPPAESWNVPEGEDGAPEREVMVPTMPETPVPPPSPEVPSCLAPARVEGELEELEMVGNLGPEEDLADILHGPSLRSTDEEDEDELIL
Numbers stand for hits; 0 = inactive; - = not tested or not shown. Shown are actives, neighbours in structure and some others; about 1.5% of the full set was active somewhere.

SMILES | DAGLB inhibitor | hiPSC survival | ANO1 block | ANO1 activ | ABCB6 inh 2 | TMEM16A reconf | TMEM16A Ca cntr | Parental YFP cnt | ClC-1 rat inh
C/C=C1\COC(C(=O)NCc2cccc(OC)c2OC)(C(F)(F)F)C=C1C=C1CCCCC1 (stereo unspecified) | 0 | 0 | 25 | 0 | 0 | 0 | 0 | 0 | 0
N#Cc1ccc(C(=O)Nc2nnc(-c3cccs3)o2)cc1 | 0 | 0 | 0 | 0 | 0 | - | - | - | -
Cc1ccc(S(=O)(=O)N2CCN(c3ncnc4sccc34)CC2)cc1 | 0 | 0 | 25 | 0 | 0 | 17.0% | 0 | 0 | 0
Cc1nc2ccc(NC(=O)c3cccs3)cc2s1 | 0 | 0 | 0 | 0 | 0 | - | - | - | -
O=S(=O)(Nc1nc(-c2ccccc2)cs1)c1cc(Cl)ccc1Cl | 0 | 0 | 25 | 0 | 0 | 24% | 0 | 0 | 0
CC(C)c1ccc(/C=C/C(=O)Nc2ccc(CN3CCOCC3)cc2)cc1 | - | 0 | 100 | 0 | 0 | 26% | 0 | 0 | 0
COC(=O)c1c(C)oc2ccc(NS(=O)(=O)c3cccs3)cc12 | 0 | 0 | 100 | 0 | 0 | 31% | 0 | 0 | 0
CC1CN(S(=O)(=O)c2cccc(C(=O)OCC(=O)c3cccs3)c2)CC(C)O1 (stereo unspecified) | 0 | 0 | 0 | 0 | 0 | 0 | 0 | 0 | 0
Cc1c(CN(C)C(=O)c2sc3cc(Cl)ccc3c2Cl)cnn1C | 0 | 0 | 100 | 0 | 0 | 33.5% | 0 | 0 | 0
CCOC(=O)N1CCc2c(sc(NC(C)=O)c2C(N)=O)C1 | 0 | 0 | 0 | 0 | 0 | 0 | 0 | 0 | 0
COc1ccc(C)cc1-n1nnnc1SCc1cc(=O)n2cc(C)ccc2n1 | 0 | 0 | 25 | 0 | 0 | 0 | 0 | 0 | 0
CN(Cc1ccccc1)C(=O)COc1cc(=O)n(C)c2ccccc12 | 0 | 0 | 0 | 0 | 0 | 0 | 0 | 0 | 0
CC(C)(C)C1(O)CC(C(F)(F)F)=NN1C(=O)CCc1ccccc1 (stereo unspecified) | 0 | 0 | 0 | 0 | 0 | - | - | - | -
N#CCSc1nnc(COc2ccccc2)n1-c1ccccc1 | 0 | 0 | 25 | 0 | 0 | 0 | 0 | 0 | 0
CC(=O)Nc1ccc(NC(=O)c2ccnn2C)cc1 | 0 | 0 | 0 | 0 | 0 | - | - | - | -
Cc1ccc(-c2cc(C(=O)N3N=C(C(F)F)CC3(O)C(F)F)c3ccccc3n2)cc1C (stereo unspecified) | 0 | 0 | 0 | 0 | 0 | - | - | - | -
O=C(NCc1ccc(F)cc1)c1cc(-c2ccccn2)nc2ccc(S(=O)(=O)N3CCOCC3)cc12 | 0 | 0 | - | - | 0 | - | - | - | -
COc1ccc(NC(=O)c2cccnc2C(=O)O)c(OC)c1 | 0 | 0 | 0 | 0 | 0 | 0 | 0 | 0 | 0
CNc1nc(NCc2ccccc2)c2ccccc2n1 | 0 | 0 | 0 | 0 | 0 | - | - | - | -
O=C(c1ccccc1)N1CCN(Cc2ccc3c(c2)OCO3)CC1 | 0 | 0 | 0 | - | 0 | - | - | - | -
COc1ccccc1-c1sc2cc3c(cc2c1C#Cc1cncn1C)OCO3 | 0 | 0 | - | 0 | 0 | - | - | - | -
CCCCOC(=O)n1c(=O)oc2ccc(S(=O)(=O)N3CCCCC3)cc21 | 0 | 0 | 25 | 0 | 0 | 20.0% | 0 | 0 | 0
COc1ccc(-c2cc(C(F)(F)F)n3nc(C(=O)N4CCCCC4)cc3n2)cc1 | 0 | 0 | 0 | 0 | 0 | - | - | - | -
S=c1[nH]nc(-c2ccncc2)n1/N=C/c1cn(-c2ccccc2)nc1-c1ccccc1 | - | 0 | 0 | 0 | 0 | - | - | - | -
CCCCSc1nc(C)cc(C)c1S(=O)(=O)c1ccccc1C | 0 | 0 | 100 | 0 | 0 | 22% | 0 | 0 | 0
SMILES | DAGLB inhibitor | hiPSC survival | ANO1 block | ANO1 activ | ABCB6 inh 2 | TMEM16A reconf | TMEM16A Ca cntr | Parental YFP cnt | ClC-1 rat inh
Cc1ccc(/C=C2\SC(=S)N(C3CCS(=O)(=O)C3)C2=O)o1 (stereo unspecified) | 0 | 0 | 0 | 0 | 0 | - | - | - | -
COc1cc(OC)c(OC)cc1/C=C1/Cc2ccccc2C1=O | 0 | 0 | 0 | 0 | 0 | 0 | 28% | 0 | 0
CCN(Cc1ccc(OC)c(F)c1)C(=O)/C=C/c1ccc(S(=O)(=O)N2CCOCC2)cc1 | 0 | 0 | - | 0 | 0 | - | - | - | -
CC(C)c1ccc(NC(=O)C2(C)Cc3c(-c4ccc(C(N)=O)cc4)ccnc3O2)cc1 (stereo unspecified) | - | 0 | - | - | 0 | - | - | - | -
CN1/C(=C\C(=O)COC(=O)CNC(=O)c2ccc3ccccc3c2)C(C)(C)c2ccccc21 | 0 | 0 | 0 | 0 | 0 | 29.5% | 0 | 0 | 0
COc1ccc(C(CNC(=O)c2ccc(S(=O)(=O)Nc3cccc(C)c3C)cc2)N2CCOCC2)cc1 (stereo unspecified) | 0 | 0 | - | 0 | 0 | - | - | - | -
Cc1ccc(S(=O)(=O)Cn2nnnc2C(c2ccccc2)N2CCN(c3ncccn3)CC2)cc1 (stereo unspecified) | 0 | 0 | 25 | 0 | 0 | 0 | 0 | 0 | 0
Cc1ccc(NC(=S)NNC(=O)c2ccc(N3CCOCC3)c([N+](=O)[O-])c2)cc1Cl | 0 | 0 | 25 | 0 | 0 | 26.0% | 0 | 0 | 0
COc1ccc(/C=N/NC(=O)c2ccoc2C)cc1COc1c(C)cccc1C | 0 | 0 | 0 | 0 | 0 | 0 | 0 | 0 | 0
COc1ccccc1OCCNC(=O)c1ccc(C)c(S(=O)(=O)N2CCOCC2)c1 | 0 | 0 | 0 | 0 | 0 | - | - | - | -
N#CCSc1nnc(COc2cccc3ccccc23)n1-c1ccccc1 | 0 | 0 | 25 | 0 | 0 | 0 | 0 | 0 | 0
CCC1CCCCN1C1Sc2ccc(C(=O)OC)cc2NC1=O (stereo unspecified) | 0 | 0 | 25 | 0 | 0 | 0 | 0 | 0 | 0
O=C(O)c1ccc(N=Cc2c(O)ccc3ccccc23)cc1 | 0 | 0 | 0 | 0 | 0 | - | - | - | -
COc1ccc(S(=O)(=O)N2CCCCCC2)cc1N(C)S(=O)(=O)c1ccc(C)cc1 | 0 | 0 | 100 | 0 | 0 | 0 | 0 | 0 | 0
CCOC(=O)C1(Cc2ccccc2Cl)CCN(Cc2csc(C(C)=O)c2)CC1 | 0 | 0 | 25 | 0 | 0 | 0 | 0 | 0 | 0
NC(=O)c1cccc(-c2coc3c(C(=O)NCc4ccccc4)cccc23)c1 | - | 0 | - | - | 0 | - | - | - | -
COc1cccc(C2CC(c3cccs3)Nc3ncnn32)c1 (stereo unspecified) | 0 | 0 | 25 | 0 | 0 | 0 | 0 | 0 | 0
CCOc1ccc2c(c1)-c1c(ssc1=S)C(C)(C)N2C(=O)CSC1=NCCS1 | 0 | 0 | 0 | 0 | 0 | - | - | - | -
COc1ccccc1-c1nc(C#N)c(N2CCC(Cc3ccccc3)CC2)o1 | 0 | 0 | 100 | 0 | 0 | 0 | 0 | 0 | 0
C/C(=N\OC(=O)NC1CCCCC1)c1sc(-c2ccccc2)nc1C | 0 | 0 | 25 | 0 | 0 | 25% | 0 | 0 | 0
